The values below come from PubChem BioAssay (NCI).

The panel holds about 83,000 compounds, 20% with a hit somewhere; the sample as a whole holds those more often.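 Single-dose data. Exposure time 48 hours. Values below 10 considered active.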 Values without a mark were called inactive. Calls of active or inactive are those of the source.

Holding throughout (test): NCI-60 one-dose screen, 48 h (100 = growth as untreated, 0 = no growth, -100 = all killed)
Common to all, as to conditions: 10 µM unless noted

The test system of experiment [1] is NCI-H23 lung.
Experiment [2] relates to NCI-H226 lung.
Experiment [3] concerns NCI-H322M lung.
In experiment [4] the test system is HOP-62 NSCLC.
The test system of experiment [5] is NCI-H460 lung.
Experiment [6] concerns HOP-92 NSCLC.
The subject of experiment [7] is NCI-H522 lung.
The test system of experiment [8] is A549/ATCC NSCLC.
For experiment [9], the system named is 786-0 renal.
The subject of experiment [10] is COLO 205 colon.

In the case of `C=CN(C(=O)N1CCN(c2cc3c(cc2F)c(=O)c(C(=O)O)cn3C2CC2)CC1)c1nc(-c2ccc(OC)cc2)cs1`, the growth in experiment [1] was 12.7%; in [2], 37.8%; in [3], 15.3%; in [4], 18.5%; in [5], 10.8%; in experiment [6], -14.1% (active). For the same compound, the growth in experiment [7] is 12.7%; in experiment [8], 16.6%; in [9], 30.5%; in experiment [10] it was 29.5%.

As for `Oc1c(CN2CCOCC2)cc(COCc2ccccc2)c2cccnc12`, the growth in experiment [1] was 39.1%; in [2] it was 43.4%; in experiment [3] it was 14.7%; in experiment [4], 10.7%; in [5], 16.1%; in experiment [6], 62.4%. Besides, the growth was 4.41% (active) in [7], 26.5% in experiment [8], 32.6% in experiment [9] and 62.8% in experiment [10].

Consider `N#Cc1c(Nc2ccc(N3CCOCC3)cc2)nc(SCC(=O)c2ccc(Br)cc2)nc1-c1ccccc1`, for which the growth in experiment [1] is 98%; in experiment [2], 108%; in [3] it was 97.7%; in [4], 92.6%; in [5], 114%; in experiment [6], 99.7%. The growth in experiment [7] was 96.2%; in experiment [8] it was 97.3%; in experiment [9] it was 101%; in experiment [10], 107%.

Regarding `CCCCCCCCCCCCCCCCCCOc1ccccc1CC(=O)NCC[N+]1(C)CCCCC1`, the growth in experiment [1] is 62.5%; in experiment [2] it was 74.2%; in experiment [3], 62.7%; in [4], 59%; in experiment [5], 41.9%; in experiment [6], 19.9%. For the same compound, the growth in experiment [7] is 32.7%; in [8], 51.2%; in experiment [9], 74.2%; in experiment [10], 23.6%.

On to `CC(C)(C)n1cc(-c2ccnc(NCCCNS(=O)(=O)c3ccc(C(F)(F)F)cc3)c2)c(-c2cccc(F)c2)n1`, for which the growth in [1] was 82%; in experiment [2], 91.1%; in experiment [3], 103%; in experiment [4], 92.7%; in [5] it was 76.7%; in experiment [6], 90.1%. In addition, the growth in experiment [7] is 73.7%; in experiment [8], 64.1%; in experiment [9] it was 88.3%; in experiment [10] it was 76.9%.

Consider `C=C(C)[C@@H]1CCC[C@]2(C(=O)N3CCN(C)CC3)CC[C@]3(C)[C@@H](CC[C@@H]4[C@@]5(C)CC/C(=N\NC(=O)c6ccncc6)C(C)(C)[C@@H]5CC[C@]43C)[C@@H]12`, for which the growth in experiment [1] is 93.3%; in experiment [2], 101%; in experiment [3], 93.7%; in experiment [4], 96.9%; in [5] it was 88%; in experiment [6] it was 107%. The growth is 98.3% in experiment [7], 99.5% in [8], 93.6% in [9] and 99.1% in [10].

For `COc1cc2c(cc1OCCCCN1CCN(C(=S)SCCC(C#N)(c3ccccc3)c3ccccc3)CC1)N=C[C@@H]1CCCN1C2=O`, the growth in experiment [1] was -33.8% (active); in experiment [2] it was -44.2% (active); in experiment [3], -81.1% (active); in experiment [4], 7.67% (active); in [5] it was -73.9% (active); in experiment [6], -72.4% (active). Besides, the growth in experiment [7] was -54.1% (active); in experiment [8] it was -32.1% (active); in experiment [9], -85.2% (active); in experiment [10], -7.95% (active).

For the compound `N=C(N)c1ccc(-c2ccc(-c3cc(Cl)cc(Cl)c3)s2)nc1`, the growth in [1] is 75.5%; in [2], 93.7%; in [3], 52.8%; in experiment [4], 86.5%; in experiment [5], -60.3% (active); in experiment [6] it was 87.8%. Further, the growth in experiment [7] is 34.1%; in experiment [8] it was 0.133% (active); in experiment [9], 79.6%; in [10], -38.4% (active).

On to `CSc1nc(C)c([N+](=O)[O-])c(N)n1`, for which the growth was 101% in [1]; 102% in [2]; 93.7% in [3]; 104% in experiment [4]; 104% in experiment [5]; 89.3% in experiment [6]. In addition, the growth in experiment [7] is 77.2%; in experiment [8] it was 76.2%; in experiment [9] it was 103%; in experiment [10] it was 110%.

Turning to `CC1(C)CC[C@]23CC[C@]4(C)[C@H](CC[C@@H]5[C@@]6(C)C/C(=C/c7ccncc7)C(=O)C(C)(C)[C@@H]6CC[C@]54C)[C@H]2[C@H]1OC3`, the growth in experiment [1] was 91.8%; in [2] it was 90.9%; in experiment [3], 90.9%; in experiment [4], 91%; in experiment [5], 75.8%; in experiment [6] it was 72.4%. Moreover, the growth was 76.4% in experiment [7], 76.5% in experiment [8], 88.5% in experiment [9] and 68.5% in [10].

Take `O=C(NNC(=O)c1ccc(NC(=O)c2ccccn2)cc1)Nc1ccc2ccccc2c1`: the growth is 96.5% in [1]; 103% in [2]; 103% in [3]; 115% in experiment [4]; 110% in experiment [5]; 108% in [6]. Further, the growth was 105% in experiment [7], 108% in [8], 111% in experiment [9] and 130% in [10].

Regarding `O=C(Nc1ccc(Cl)cc1)Oc1c(Cl)c(Cl)c(Cl)c(Cl)c1Cl`, the growth in experiment [1] was 86.1%; in experiment [2], 89.6%; in [3] it was 95.2%; in [4], 85.6%; in experiment [5] it was 101%; in experiment [6], 41%. For the same compound, the growth was 83.2% in experiment [7], 93.3% in [8], 94.7% in experiment [9] and 105% in experiment [10].
